According to PubChem BioAssay (EPA / NIEHS):
Values joined by “and” are separate entries in the source; they are usually repeats but may differ in a detail not shown here. Equal entries are not always repeated. Results filed as inconclusive are left out. A structure can be active in one record and inactive in another. Active and inactive are the calls of the source. How the source made its calls: active means hit-call score of the fitted dose curve at least 0.9, where 1 is the maximum; inconclusive means response in the unintended direction; inactive means score below 0.9.

The molecules below were run against Retinoic acid receptor RXR-alpha (Homo sapiens) (UniProt P19793) (assay: OT_NURR1_NURR1RXRa_1440: Odyssey Thera (OT) 24-hour HEK293T Protein Complementation Assay for Nurr1/retinoid X receptor (RXR) (AID 2283386)).
Description: OT_NURR1_NURR1RXRa_1440 is a cell-based assay that uses HEK293T, a human kidney cell line, with measurements taken at 24 hours after chemical dosing in a 384-well plate.OT_NURR1_NURR1RXRa_1440 is one of one assay component(s) measured or calculated from the OT_NURR1_NURR1RXRa_1440 assay. It is designed to make measurements of protein fragment complementation, a form of binding reporter, as detected with fluorescence intensity signals by Protein-fragment Complementation technology.Data from the assay component OT_NURR1_NURR1RXRa_1440 was analyzed into 1 assay endpoint. This assay endpoint, OT_NURR1_NURR1RXRa_1440, was analyzed in the positive analysis fitting direction relative to DMSO as the negative control and baseline of activity. Using a type of binding reporter, measures of receptor for gain-of-signal activity can be used to understand the binding at the pathway-level as they relate to the gene RXRA. Furthermore, this assay endpoint can be referred to as a primary readout, because the performed assay has only produced 1 assay endpoint. To generalize the intended target to other relatable targets, this assay endpoint is annotated to the nuclear receptor intended target family, where the subfamily is non-steroidal.
Protein-fragment complementation assay, or PCA, is a method for the identification and quantification of protein-protein interactions. In the PCA, the proteins of interest ("bait" and "prey") are each covalently linked to fragments of a third protein (e.g. DHFR, which acts as a "reporter"). Interaction between the bait and the prey proteins brings the fragments of the reporter protein in close proximity to allow them to form a functional reporter protein whose activity can be measured.

Retinoic acid receptor RXR-alpha (Homo sapiens), sequence (P19793 whole entry, looked up, the tested form may be a part): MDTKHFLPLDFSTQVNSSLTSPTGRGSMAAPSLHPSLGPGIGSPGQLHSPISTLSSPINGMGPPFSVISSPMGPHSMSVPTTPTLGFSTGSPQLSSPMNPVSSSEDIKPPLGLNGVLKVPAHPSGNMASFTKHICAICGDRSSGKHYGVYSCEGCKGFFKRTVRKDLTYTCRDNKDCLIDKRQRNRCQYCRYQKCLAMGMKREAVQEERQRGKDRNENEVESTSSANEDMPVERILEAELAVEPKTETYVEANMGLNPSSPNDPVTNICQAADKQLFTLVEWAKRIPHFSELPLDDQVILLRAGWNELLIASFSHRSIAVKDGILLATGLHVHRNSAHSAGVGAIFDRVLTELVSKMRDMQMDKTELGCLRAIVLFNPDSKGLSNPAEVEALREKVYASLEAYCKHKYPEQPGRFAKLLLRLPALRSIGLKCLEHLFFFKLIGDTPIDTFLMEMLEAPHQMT

Row | Compound | outcome | AC50
1 | CC(C)OC(=O)C(C)(C)Oc1ccc(C(=O)c2ccc(Cl)cc2)cc1 | inactive | –
2 | C=CCCCCCCCCCCCC | inactive | –
3 | O=C(Oc1ccccc1)c1cccc(C(=O)Oc2ccccc2)c1 | inactive | 69.2 µM (active)
4 | COC(=O)CCCC(=O)OC | inactive | –
5 | CN(C)CCCN(C)CCCN(C)C | inactive | –
6 | CC(=O)OCC(COC(C)=O)OC(C)=O | inactive | –
7 | CCCCc1nc2cccnc2n1Cc1ccc(-c2ccccc2-c2nnn[nH]2)cc1 | – | 7.85 µM (active)
8 | Nc1nc(=S)c2[nH]cnc2[nH]1 | inactive | –
9 | CCCCCCC(CCCCCCCCCCC(=O)OCC(COC(C)=O)OC(C)=O)OC(C)=O (stereo not given) | inactive | –
10 | CC(C)(C)c1ccccc1 | inactive | –
11 | CSc1ccc(Oc2ccc(S(N)(=O)=O)cc2CN(C)C)cc1C | – | 57.5 µM (active) and 19 µM (active)
12 | CCCCC(CC)COC(=O)CCCCCCCC(=O)OCC(CC)CCCC (stereo not given) | inactive | –
13 | Cc1cc(Cc2ccc(N)c(C)c2)ccc1N | inactive | –
14 | Oc1ccccc1O | – | 16 µM (active) and 23.7 µM (active)
15 | CCC(C)N(C)C(=O)c1cc2ccccc2c(-c2ccccc2Cl)n1 (stereo not given) | inactive | –
16 | CN(C)C(=O)NC1(c2ccccc2)CCN(CC[C@@]2(c3ccc(F)c(F)c3)CN(C(=O)c3ccccc3)CCO2)CC1 | inactive | –
17 | C/C=C/C=C/C(=O)O | inactive | –
18 | CC(=O)[C@@]1(O)CC[C@H]2[C@@H]3CCC4=CC(=O)CC[C@]4(C)[C@H]3CC[C@@]21C | inactive | –
19 | O=C1NC(=O)C(c2ccccc2)(c2ccccc2)N1 | inactive | –

Row | Compound | outcome | AC50
20 | CC(=O)CC(c1ccccc1)c1c(O)c2ccccc2oc1=O (stereo not given) | inactive | –
21 | CC(=O)O[C@]1(C(C)=O)CC[C@H]2[C@@H]3C=C(Cl)C4=CC(=O)[C@@H]5C[C@@H]5[C@]4(C)[C@H]3CC[C@@]21C | – | 82.6 µM (active)
22 | COC(=O)CCC(=O)OC | inactive | –
23 | COC(=O)[C@H]1[C@H]2C[C@@H]3c4[nH]c5cc(OC)ccc5c4CCN3C[C@H]2C[C@@H](OC(=O)c2cc(OC)c(OC)c(OC)c2)[C@@H]1OC | – | 16.5 µM (active) and 25.1 µM (active)
24 | CCCCC(CC)COP(=O)(OCC(CC)CCCC)OCC(CC)CCCC (stereo not given) | inactive | 76.1 µM (active)
25 | O=C(O)c1[nH]n(-c2ccc(S(=O)(=O)O)cc2)c(=O)c1N=Nc1ccc(S(=O)(=O)O)cc1 | inactive | –
26 | CCc1cc(C2=C(C(=O)O)N(c3ccccc3C(F)(F)F)S(=O)(=O)c3ccccc32)cc2c1OCO2 | inactive | –
27 | CC(=O)S[C@H](C(=O)N[C@H]1Cc2ccccc2[C@H]2CCC[C@@H](C(=O)O)N2C1=O)C(C)C | inactive | –
28 | O=C(NS(=O)(=O)/C=C/c1cccs1)c1ccc(F)cc1Br | – | 17.3 µM (active)
29 | Cc1ccc(C(C)(C)C)c(O)c1 | inactive | 78.7 µM (active)
30 | CC(=O)OC1CC(C)OC(C)O1 (stereo not given) | inactive | –
31 | CCCCCCCCCCCCCCCCO | inactive | –
32 | CCCCOC(=O)CCCCC(=O)OCCCC | inactive | –
33 | CCCCC(CC)CO (stereo not given) | inactive | –
34 | NC1CCCCC1 | inactive | –
35 | CC(C)COC(=O)CCCCC(=O)OCC(C)C | inactive | –
36 | CC(C)c1cccc(C(C)C)c1 | inactive | –
37 | C#CC(O)C(CC)CCCC (stereo not given) | – | 76.3 µM (active)
